Reference: PubChem BioAssay

Target: E3 ubiquitin-protein ligase XIAP (Homo sapiens) (UniProt P98170)
Assay: small molecules binding XIAP protein – biophysical, small-molecule microarray, fluorescence 635 nm, primary screen (AID 1181);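 note: score merges 667 nm emission and signal to noise over triplicate slides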
Conditions: higher = more signal

E3 ubiquitin-protein ligase XIAP (Homo sapiens), sequence (P98170 whole entry, looked up): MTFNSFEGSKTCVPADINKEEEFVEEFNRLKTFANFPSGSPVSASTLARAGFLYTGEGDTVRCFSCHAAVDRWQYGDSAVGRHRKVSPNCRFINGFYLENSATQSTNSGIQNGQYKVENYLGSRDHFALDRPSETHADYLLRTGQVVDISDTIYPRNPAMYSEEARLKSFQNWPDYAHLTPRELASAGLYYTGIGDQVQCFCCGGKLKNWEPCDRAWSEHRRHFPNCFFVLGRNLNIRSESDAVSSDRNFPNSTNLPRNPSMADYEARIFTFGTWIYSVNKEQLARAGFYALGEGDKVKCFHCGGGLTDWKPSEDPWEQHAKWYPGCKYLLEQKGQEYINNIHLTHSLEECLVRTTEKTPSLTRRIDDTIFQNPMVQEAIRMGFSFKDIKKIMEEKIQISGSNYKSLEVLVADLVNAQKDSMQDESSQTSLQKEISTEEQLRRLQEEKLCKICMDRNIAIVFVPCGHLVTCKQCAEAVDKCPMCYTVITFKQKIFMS

**Q.** For CCS[C@H]1[C@@H](C(=O)O)[C@H](c2ccc(C)cc2)N(S(=O)(=O)c2ccc(C)cc2)[C@@H]1CC, which composite z-score is on record?
**A.** -0.167

**Q.** For CN1C(=O)C2C=CC(C(O)C#Cc3ccccc3)N(N3CCCCC3)C2C1=O (stereo not drawn), which composite z-score is on record?
**A.** -0.0474

**Q.** With O=C1O[C@H](c2ccccc2)[C@H](c2ccccc2)N2[C@H]1[C@@H](C(=O)N1CCCCCCC1)[C@]1(C(=O)Nc3ccc(C#CCCO)cc31)[C@H]2c1ccccc1OCCO as the compound, how does the composite z-score read?
**A.** 2.87

**Q.** For CC(C)C(=C=CC[C@@H](O)c1ccc(OCCO)cc1)C[C@@H](O)COCc1ccccc1, which composite z-score is on record?
**A.** 0.108

**Q.** CCCC[C@H]1OB(O)C[C@H]2C1=C(COC)Cn1c(=O)n(-c3ccccc3)c(=O)n12 was tested. Which composite z-score did it give?
**A.** -0.053

**Q.** CCC[C@@H]1C[C@@]1(CCC)[C@@H](NS(=O)(=O)c1cccc2cccnc12)c1ccc(Cl)cc1 was tested. Which composite z-score did it give?
**A.** 0.0999

**Q.** With [N-]=[N+]=Nc1ccccc1[C@@H]1OC(c2ccc(OCCCO)cc2)=N[C@]1(CCS(=O)(=O)c1ccccc1)C(N)=O as the compound, how does the composite z-score read?
**A.** 0.0975

**Q.** With COC(=O)[C@@]1(Cc2ccc(F)cc2)[C@H]2c3cc(C(=O)N(C)C)n(Cc4ccc(Cl)c(C(F)(F)F)c4)c3C[C@H]2CN1C(=O)c1ccccc1 as the compound, how does the composite z-score read?
**A.** 0.929

**Q.** For CO[C@H]1O[C@H](CO)[C@@H](OC(=O)Nc2ccc(Oc3ccccc3)cc2)[C@H](OC(=O)Nc2ccc3c(c2)OCO3)[C@H]1OC(=O)Nc1ccc2c(c1)OCO2, which composite z-score is on record?
**A.** -0.0795

**Q.** How did the composite z-score turn out when CC(C)=CCCC(C)=CC(O)C1C=CC2C(=O)N(C)C(=O)C2N1Nc1ccccc1 (stereo not drawn) was run?
**A.** 0.123

**Q.** With CCOC(=O)C[C@H]1[C@H](OC(=O)c2ccc(-c3ccccc3)cc2)[C@@H](NC(=O)Cc2ccc(OC)cc2)c2cc(OCCCO)ccc2N1C(=O)c1ccccc1 as the compound, how does the composite z-score read?
**A.** 0.15

**Q.** For CC(C)C[C@@H]1NC(=O)[C@@H]2C[C@H](C(=O)NCc3ccc(F)cc3)[C@H](c3cccc(OCCO)c3)N2C1=O, which composite z-score is on record?
**A.** -0.052

**Q.** With NC(=O)NCC#Cc1ccc2c(c1)[C@]1(C(=O)N2)[C@H](c2ccccc2OCCO)N2[C@H](c3ccccc3)[C@H](c3ccccc3)OC(=O)[C@H]2[C@@H]1C(=O)Nc1nc2ccccc2s1 as the compound, how does the composite z-score read?
**A.** -0.102

**Q.** For C=C(CCCC)/C(=C/C[C@@H](OC(=O)c1ccncc1)c1ccc(OCCO)cc1)c1cc(C(=O)OC)ccc1OC, which composite z-score is on record?
**A.** -0.141

**Q.** For C=C(C)[C@@H]1CC=C(C(O)C2C=CC3C(=O)N(C)C(=O)C3N2Nc2ccccc2)CC1 (stereo partly drawn), which composite z-score is on record?
**A.** 0.0688

**Q.** Which composite z-score does the source give for O=C1N[C@@H](Cc2ccccc2)C(=O)N2[C@@H]1C[C@@H](C(=O)O)[C@H]2c1cccc(OCCO)c1 here?
**A.** -0.102

**Q.** For COC(=O)C(CC#Cc1ccc2c(c1)[C@]1(C(=O)N2)[C@H](c2ccc(OCCO)cc2)N2[C@H](c3ccccc3)[C@H](c3ccccc3)OC(=O)[C@H]2[C@@H]1C(=O)Nc1nc2ccccc2s1)C(=O)OC, which composite z-score is on record?
**A.** -0.138

**Q.** For C=CCN1C(=O)[C@@]2(Cc3ccccc31)N=C(c1ccc(OCCCO)cc1)O[C@H]2c1ccccc1, which composite z-score is on record?
**A.** -0.0009
